Out of some 5,500 compounds screened, about 2,000 (36%) were called active. Another 18% or so got no clear call; they are omitted. Rule as the data show it: active = normalized growth mostly below about 0.91 (no sharp cut-off); inconclusive = no clear call, values can overlap the other calls; inactive = mostly above about 0.92. This is one part of the list.
Assay: chemical genetic growth profiling, strain panel (AID 1159580);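 also: tested at 20 µM; growth read once vehicle control cultures reached saturation at 30 °C; 1 = growth at the plate median or of vehicle wells; lower values mean less growth of the strain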
Settings: growth OD

Measured: normalized growth

CC(CN(C)C)CN1c2ccccc2Sc2ccccc21 (configuration not stated)
inactive: S. cerevisiae deletion strains, locus YJR075W, strain HOC1, stronger effect = lower value 0.986 | S. cerevisiae deletion strains, locus YKL009W, strain mrt4, stronger effect = lower value 0.99 | S. cerevisiae deletion strains, locus YKL068W, stronger effect = lower value 0.981 | S. cerevisiae deletion strains, locus YKL085W, strain MDH1 (second series), stronger effect = lower value 1.01 | S. cerevisiae deletion strains, locus YKL085W, strain MDH1, stronger effect = lower value 1.01 | S. cerevisiae deletion strains, locus YKL160W, strain elf1, stronger effect = lower value 1.01 | S. cerevisiae deletion strains, locus YKL190W, strain CNB1, stronger effect = lower value 0.999 | S. cerevisiae deletion strains, locus YKR001C, strain vps1, stronger effect = lower value 0.991 | S. cerevisiae deletion strains, locus YKR026C, strain gcn3, stronger effect = lower value 1.02 | S. cerevisiae deletion strains, locus YKR091W, strain srl3, stronger effect = lower value 1.02 | S. cerevisiae deletion strains, locus YLL001W, strain dnm1, stronger effect = lower value 1.02 | S. cerevisiae deletion strains, locus YLL026W, stronger effect = lower value 1.02 | S. cerevisiae deletion strains, locus YLL041C, strain sdh2, stronger effect = lower value 1.01 | S. cerevisiae deletion strains, locus YLR027C, strain aat2, stronger effect = lower value 1.02 | S. cerevisiae deletion strains, locus YLR058C, strain SHM2, stronger effect = lower value 0.985 | S. cerevisiae deletion strains, locus YLR102C, strain apc9, stronger effect = lower value 0.993 | S. cerevisiae deletion strains, locus YLR113W, strain HOG1, stronger effect = lower value 0.988 | S. cerevisiae deletion strains, locus YLR221C, strain rsa3, stronger effect = lower value 1.02 | S. cerevisiae deletion strains, locus YLR258W, strain gsy2, stronger effect = lower value 1.02 | S. cerevisiae deletion strains, locus YLR262C, strain YPT6 (second series), stronger effect = lower value 1.1 | S. cerevisiae deletion strains, locus YLR268W, strain sec22, stronger effect = lower value 0.918 | S. cerevisiae deletion strains, locus YLR320W, strain mms22, stronger effect = lower value 1.01 | S. cerevisiae deletion strains, locus YLR330W, strain CHS5, stronger effect = lower value 0.999 | S. cerevisiae deletion strains, locus YLR342W, strain FKS1 (second series), stronger effect = lower value 0.888 | S. cerevisiae deletion strains, locus YLR342W, strain FKS1, stronger effect = lower value 1.03 | S. cerevisiae deletion strains, locus YLR357W, strain rsc2, stronger effect = lower value 1.04 | S. cerevisiae deletion strains, locus YLR370C, strain arc18, stronger effect = lower value 1.02 | S. cerevisiae deletion strains, locus YLR371W, strain rom2, stronger effect = lower value 0.994 | S. cerevisiae deletion strains, locus YLR384C, strain iki3, stronger effect = lower value 1.02 | S. cerevisiae deletion strains, locus YLR418C, strain cdc73, stronger effect = lower value 0.874 | S. cerevisiae deletion strains, locus YML016C, strain PPZ1, stronger effect = lower value 0.992 | S. cerevisiae deletion strains, locus YML032C, strain rad52, stronger effect = lower value 0.968 | S. cerevisiae deletion strains, locus YML120C, strain ndi1, stronger effect = lower value 0.998 | S. cerevisiae deletion strains, locus YML124C, strain tub3, stronger effect = lower value 0.995 | S. cerevisiae deletion strains, locus YMR058W, strain fet3, stronger effect = lower value 1.01 | S. cerevisiae deletion strains, locus YMR078C, strain ctf18, stronger effect = lower value 0.985 | S. cerevisiae deletion strains, locus YMR125W, strain sto1, stronger effect = lower value 1.02 | S. cerevisiae deletion strains, locus YMR129W, stronger effect = lower value 1.02 | S. cerevisiae deletion strains, locus YMR205C, strain PFK2, stronger effect = lower value 1.03 | S. cerevisiae deletion strains, locus YMR223W, strain ubp8, stronger effect = lower value 0.98 | S. cerevisiae deletion strains, locus YMR231W, strain pep5, stronger effect = lower value 1.03 | S. cerevisiae deletion strains, locus YMR263W, strain SAP30, stronger effect = lower value 0.978 | S. cerevisiae deletion strains, locus YMR307W, strain GAS1, stronger effect = lower value 1.03 | S. cerevisiae deletion strains, locus YNL067W, strain RPL9B, stronger effect = lower value 0.967 | S. cerevisiae deletion strains, locus YNL071W, strain lat1, stronger effect = lower value 1.02 | S. cerevisiae deletion strains, locus YNL128W, strain TEP1, stronger effect = lower value 0.988 | S. cerevisiae deletion strains, locus YNL153C, strain GIM3, stronger effect = lower value 0.953 | S. cerevisiae deletion strains, locus YNL183C, strain NPR1, stronger effect = lower value 0.948 | S. cerevisiae deletion strains, locus YNL209W, strain ssb2, stronger effect = lower value 1.02 | S. cerevisiae deletion strains, locus YNL233W, strain BNI4, stronger effect = lower value 0.969 | S. cerevisiae deletion strains, locus YNL248C, strain rpa49, stronger effect = lower value 1.02 | S. cerevisiae deletion strains, locus YNL250W, strain rad50, stronger effect = lower value 0.985 | S. cerevisiae deletion strains, locus YNL271C, strain bni1, stronger effect = lower value 0.992 | S. cerevisiae deletion strains, locus YNL298W, strain CLA4, stronger effect = lower value 0.991 | S. cerevisiae deletion strains, locus YNL307C, strain MCK1, stronger effect = lower value 0.974 | S. cerevisiae deletion strains, locus YNL322C, strain KRE1 (second series), stronger effect = lower value 1.04 | S. cerevisiae deletion strains, locus YNL322C, strain KRE1, stronger effect = lower value 0.998 | S. cerevisiae deletion strains, locus YNR049C, strain mso1, stronger effect = lower value 1.04 | S. cerevisiae deletion strains, locus YNR052C, strain pop2, stronger effect = lower value 0.974 | S. cerevisiae deletion strains, locus YOL006C, strain TOP1, stronger effect = lower value 0.922 | S. cerevisiae deletion strains, locus YOL012C, strain htz1 0.837 | S. cerevisiae deletion strains, locus YOL147C, strain pex11, stronger effect = lower value 0.996 | S. cerevisiae deletion strains, locus YOR001W, strain rrp6, stronger effect = lower value 1.01 | S. cerevisiae deletion strains, locus YOR061W, strain CKA2, stronger effect = lower value 0.996 | S. cerevisiae deletion strains, locus YOR069W, strain VPS5, stronger effect = lower value 0.984 | S. cerevisiae deletion strains, locus YOR070C, strain gyp1, stronger effect = lower value 1.02 | S. cerevisiae deletion strains, locus YOR080W, strain dia2, stronger effect = lower value 1.02 | S. cerevisiae deletion strains, locus YOR083W, strain WHI5, stronger effect = lower value 0.987 | S. cerevisiae deletion strains, locus YOR106W, strain vam3, stronger effect = lower value 1.05 | S. cerevisiae deletion strains, locus YOR136W, strain idh2, stronger effect = lower value 0.987 | S. cerevisiae deletion strains, locus YOR144C, strain elg1, stronger effect = lower value 0.993 | S. cerevisiae deletion strains, locus YOR184W, strain ser1, stronger effect = lower value 1.02 | S. cerevisiae deletion strains, locus YOR231W, strain MKK1, stronger effect = lower value 0.997 | S. cerevisiae deletion strains, locus YOR265W, strain rbl2, stronger effect = lower value 1.03 | S. cerevisiae deletion strains, locus YOR270C, strain vph1, stronger effect = lower value 1.08 | S. cerevisiae deletion strains, locus YOR290C, strain snf2, stronger effect = lower value 1.02 | S. cerevisiae deletion strains, locus YOR316C, strain cot1, stronger effect = lower value 0.992 | S. cerevisiae deletion strains, locus YPL051W, strain arl3, stronger effect = lower value 0.996 | S. cerevisiae deletion strains, locus YPL055C, strain LGE1, stronger effect = lower value 0.992 | S. cerevisiae deletion strains, locus YPL078C, strain atp4, stronger effect = lower value 1.01 | S. cerevisiae deletion strains, locus YPL106C, strain sse1, stronger effect = lower value 1.03 | S. cerevisiae deletion strains, locus YPL240C, strain hsp82, stronger effect = lower value 0.997 | S. cerevisiae deletion strains, locus YPL241C, strain CIN2, stronger effect = lower value 0.999 | S. cerevisiae deletion strains, locus YPL256C, strain CLN2, stronger effect = lower value 0.99 | S. cerevisiae deletion strains, locus YPR119W, strain clb2, stronger effect = lower value 0.997 | S. cerevisiae deletion strains, locus YPR141C, strain kar3, stronger effect = lower value 0.983 | S. cerevisiae deletion strains, locus YPR163C, strain tif3, stronger effect = lower value 0.966 | S. cerevisiae deletion strains, locus YPR167C, strain met16, stronger effect = lower value 0.99 | S. cerevisiae deletion strains, strain wtn01, stronger effect = lower value 0.968 | S. cerevisiae strains, strain wild type, stronger effect = lower value 0.992
active: S. cerevisiae deletion strains, locus YLR039C, strain RIC1, stronger effect = lower value 1.34 [resistant] | S. cerevisiae deletion strains, locus YLR262C, strain YPT6, stronger effect = lower value 1.44 [resistant]
